Test results published in PubChem BioAssay (NCI).
Values joined by “and” are separate entries in the source; they are usually repeats but may differ in a detail not shown here. Equal values may be shown once. This is part of a sample that, as a whole, favours compounds with a hit. Of some 83,000 tested, about 20% had one in any assay.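 Negative percent growth values reflect cell death: -40 means 40% of the cells present at the start died, and -100 means all died.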 Active and inactive are the calls of the source. How the source made its calls: active means growth percent below 10; inactive means the rest.

Each compound was assayed on OVCAR-3 ovarian (assay: NCI-60 one-dose screen, 48 h (100 = growth as untreated, 0 = no growth, -100 = all killed)). Details: 10 µM unless noted.

Row | SMILES | growth
1 | CN1CCN(CCCN2c3ccccc3Sc3ccc(Cl)cc32)CC1 | 93.9% (inactive) and 81.3% (inactive)
2 | O=C(c1cccc(Br)c1)N1CCN(c2ccnc3cc(Cl)ccc23)CC1 | 86.9% (inactive)
3 | N#CSc1c[nH]c2ccc(/C=C/C(=O)/C=C(/C=C/c3ccc4[nH]cc(SC#N)c4c3)OB(F)F)cc12 | -52.8% (active)
4 | COc1cc(Nc2nc3ccccc3cc2C(=O)Nc2ccc(F)c(F)c2)cc(OC)c1OC | 10.6% (inactive)
5 | CCOC(=O)CC1CSC(c2cccc(Cl)c2)=N1 (centres undefined) | 107% (inactive)
6 | CC/C=C\C/C=C\C[C@H](O)C/C=C1/C(=O)C=C[C@@H]1C/C=C\CCCC(=O)OC | -40.1% (active)
7 | CCCCCCNC(=O)Oc1ccc(/C(=C(/CC)Cc2ccccc2)c2ccc(OCCCN(C)C)cc2)cc1 | 95.3% (inactive)
8 | NC(N)=NC(N)=NCCCc1ccco1 | 102% (inactive)
9 | O=C(N=Nc1c(O)[nH]c2ccccc12)Nc1ccccc1Cl | 101% (inactive)
10 | O=C(N/N=C/c1ccc(O)cc1O)c1cccc(Nc2ccnc(C(F)(F)F)c2)c1 | 32% (inactive)
11 | O=C(Nc1ccc2ccccc2c1)c1cc2ccccc2cc1O | -0.789% (active)
12 | Cc1ccc(-c2nc3nc(-c4ccccc4)nc(N4CCN(S(=O)(=O)c5ccccc5)CC4)c3o2)cc1 | 93% (inactive)
13 | Cn1cc(C2=C(c3cccc4ccccc34)C(=O)NC2=O)c2cc(Br)ccc21 | 104% (inactive)
14 | CC[C@@H]1NC(=O)[C@H]([C@H](O)[C@H](C)C/C=C/c2ccc(CN3C(=O)C(C)=C(C)C3=O)cc2)N(C)C(=O)[C@H](C(C)C)N(C)C(=O)[C@H](CC(C)C)N(C)C(=O)[C@H](CC(C)C)N(C)C(=O)[C@@H](C)NC(=O)[C@H](C)NC(=O)[C@H](CC(C)C)N(C)C(=O)[C@H](C(C)C)NC(=O)[C@H](CC(C)C)N(C)C(=O)CN(C)C1=O | 76.7% (inactive)
15 | O=C1/C(=C/c2ccc(F)c(F)c2)CN(C(=O)C(Cl)Cl)C/C1=C\c1ccc(F)c(F)c1 | -97% (active)
16 | O=C1C(c2c[nH]c3ccccc23)=C(c2coc3cc(Br)ccc23)C(=O)N1O | 102% (inactive)
17 | CC1=CC(C)(C)NC(=S)N1c1ccc(Cl)cc1 | 110% (inactive) and 104% (inactive)

Row | SMILES | growth
18 | O=C1/C(=C/c2ccccc2)CN(C(=O)C(Cl)Cl)C/C1=C\c1ccccc1 | -52.7% (active)
19 | CC(=O)N1N=C(c2ccc(Nc3nc(Nc4ccc(F)cc4)nc(Nc4ccc(Cl)cc4)n3)cc2)CC1c1ccc(N(C)C)cc1 (centres undefined) | 63.5% (inactive)
20 | CCCN1C(=O)/C(=c2\sc3n(c2=O)NC2C(N=3)N(CC)C(=O)N2CC)c2ccccc21 (centres undefined) | 9.19% (active)
21 | CONC1=Nc2cc(NC(N)=NCc3ccccc3)c(N(C)C3CCCCC3)cc2OC1 | 77.4% (inactive)
22 | Cc1c(CC(=O)OCCO)cc(-c2ccc(Cl)cc2)n1-c1ccccc1 | 108% (inactive)
23 | COc1cc(/C=C2\CCC/C(=C\c3cc(CN4CCCC4)c(O)c(OC)c3)C2=O)cc(CN2CCCC2)c1O | 6.05% (active)
24 | Fc1ccccc1-c1cnn2cc(-c3ccccc3)cnc12 | 109% (inactive)
25 | CC(C)(C)c1cc(NC(=O)Nc2ccc(-c3cn4c(n3)sc3cc(OCCN5CCOCC5)ccc34)cc2)no1 | -43.2% (active) and 38.5% (inactive)
26 | COc1ccc(/C=N/NC(=O)CN2CCN(c3cc4c(cc3F)c(=O)c(C(=O)O)cn4C3CC3)CC2)cc1O | 103% (inactive)
27 | NNCCc1ccccc1 | 122% (inactive) and 100% (inactive)
28 | CNC(=O)c1cc(Oc2ccc3nc(NC(=O)Nc4ccc(C(F)(F)F)cc4)sc3c2)ccn1 | 24% (inactive)
29 | CC1=C2[C@@H](CC1)[C@]1(C)O[C@@](C3CC3)(C[C@H]1OC(=O)CO)[C@H]2OC(=O)/C=C/c1ccccc1 | 95.2% (inactive)
30 | O=C(c1ccc(Nc2nccc(NCCCNc3ccnc4cc(Cl)ccc34)n2)cc1)N1CCCCC1 | 37.7% (inactive)
31 | CCN(CC)CC#CCOC(=O)[C@]1(C)CCC[C@]2(C)c3ccc(C(C)C)cc3CC[C@@H]12 | 90.6% (inactive)
32 | Nc1nc2ccccc2c2c(=O)c3ccc(Cl)cc3sc12 | 104% (inactive)
33 | Nc1nc2c(s1)CCc1cn(S(=O)(=O)c3ccccc3)cc1-2 | 96% (inactive) and 108% (inactive)
34 | COc1cccc(NC(=O)c2sc3nc(C)c(C(O)c4ccccc4)cc3c2N)c1 (centres undefined) | -10.4% (active)
